hERG WT inh: qHTS for Inhibitors of KCHN2 3.1: Wildtype qHTS; Voltage-gated inwardly rectifying potassium channel KCNH2 (Homo sapiens), Q12809; U2OS, BacMam KCNH2, thallium flux FluxOr; hits give low values; activity change, % at 1.84 µM; actives 0.37% (n = 340,000); AID 720551, 2013;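 active = maximum activity change below -70%; inconclusive = maximum activity change between -70% and -50%; inactive = maximum activity change above -50%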; note: % is set by controls: 0 for no effect and ±100 for the full control effect
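U2OS cells transduced with wild-type KCNH2 virus are loaded with FluxOr dye for 45 min, and thallium flux is measured in kinetic reads before and after stimulation buffer. Rate constants are normalized to DMSO controls.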
TRPV1 agonist: HTS Assay for Compounds that Act as Agonists of the Vanilloid Receptor 1 | actives 0.19% (n = 320,000) | TRPV1-expressing cells, Fluo-8 calcium influx, agonist mode | activation, % at 8.33 µM; in the data active = activation above about 80%; inconclusive = between about 30% and that limit; note: 0% is about no effect
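TRPV1-expressing cells were cultured overnight at 35.5C and loaded with Fluo-8 calcium dye for 40 to 90 min at room temperature. After a 10 s baseline, compound was added and calcium influx was read kinetically for 3 min (ex 480/em 520 nm).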
TRPV1 potentiator: HTS Assay for Compounds that Act as Potentiators of the Vanilloid Receptor 1 | actives 0.02% (n = 320,000) | TRPV1-expressing cells, Fluo-8 calcium influx, capsaicin EC20 potentiation | potentiation, % at 8.33 µM | Transient receptor potential cation channel subfamily V member 1 (Homo sapiens), Q8NER1; in the data active = potentiation above about 80%; inconclusive = between about 30% and that limit; note: 0% is about no effect
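Cells expressing TRPV1 were dye-loaded with Fluo-8 and read kinetically: 10 s baseline, 3 min after compound (agonist portion), then 2 min after EC20 capsaicin (allosteric enhancer portion). Calcium-bound dye fluorescence at 480/520 nm.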
KCNH2 3.1 inh: qHTS for Inhibitors of KCHN2 3.1: Mutant qHTS | U2OS KCNH2 3.1, thallium flux FluxOr; hits give low values | activity change, % (tested at about 1.8 µM) | actives 0.95% (n = 340,000) | Potassium voltage-gated channel subfamily H member 2, brain isoform KCNH2 3.1 (human);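 active = maximum activity change below -70%; inconclusive = maximum activity change from -70% to -50%; inactive = maximum activity change above -50%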;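 note: thallium influx rate constant from kinetic fluorescence after stimulation buffer; % is set by controls: 0 for no effect and ±100 for the full control effect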
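Virally transduced U2OS (3.1 isoform, 4 h infection in dark at RT) → overnight 37 C → FluxOr + Red40 in HBSS/HEPES, 45 min → stimulation buffer, 2 min kinetic read → rate constant vs DMSO controls.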
MBNL1-CUG inh: qHTS Assay for Inhibitors of MBNL1-poly(CUG) RNA binding. Muscleblind-like protein 1 (Homo sapiens), Q9NR56. AID 2675, 2010. TR-FRET MBNL1-His/biotin-(CUG)12 binding, 665/545 ratio. Potency, µM (series often up to 57.5 µM), without a hit: top-dose activity change, negative = inhibition, most hits filed as inhibitors. actives 0.036% (n = 280,000); active = well fitted inhibition curve with a large enough effect in the signal ratio, with a control signal flat, not every such curve was filed as active; inconclusive = small, poorly fitted or top-dose-only effect, or effect the other way, or a change in a side signal; inactive = no such curve, though single readings can be large or run the other way; the % refers to the signal ratio; note: potency is the fitted concentration of half-maximal effect; % is set by controls: 0 for no effect and ±100 for the full control effect
Target sequence (Q9NR56 whole entry, looked up): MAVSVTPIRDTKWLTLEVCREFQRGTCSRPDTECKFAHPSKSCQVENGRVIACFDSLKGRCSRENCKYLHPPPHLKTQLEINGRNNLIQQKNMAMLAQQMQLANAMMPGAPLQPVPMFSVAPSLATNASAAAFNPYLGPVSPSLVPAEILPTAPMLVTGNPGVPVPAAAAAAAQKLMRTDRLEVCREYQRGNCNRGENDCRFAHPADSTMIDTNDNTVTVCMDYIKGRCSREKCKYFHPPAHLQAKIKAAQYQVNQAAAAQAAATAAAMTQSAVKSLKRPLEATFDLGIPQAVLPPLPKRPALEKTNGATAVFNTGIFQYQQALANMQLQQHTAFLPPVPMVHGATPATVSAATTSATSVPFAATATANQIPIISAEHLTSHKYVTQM
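Inhibition of protein-RNA binding appears as loss of TR-FRET between terbium anti-His antibody on MBNL1-His and streptavidin-XL665 on biotin-(CUG)12. Activity is normalized to buffer-only and uninhibited-complex controls.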
An asterisk follows results filed as active; ? = inconclusive; · = no result shown. Hits are enriched below; roughly 1.3% of the tested compounds scored in any of these assays.

SMILES | hERG WT inh | TRPV1 agonist | TRPV1 potentiator | KCNH2 3.1 inh | MBNL1-CUG inh
O=S(=O)(Nc1c(S(=O)(=O)c2ccccc2)c2nc3ccccc3nc2n1C1CCCCC1)c1ccccc1 | -17 | 7 | -7 | -18 | ·
COCCOC(=O)c1cc(C(=O)c2cc(F)ccc2O)coc1=N | -7 | -2 | 6 | 8 | 9%
Cc1ccc(NC(=O)CN2C(=O)S/C(=C\c3cc(C)n(C)c3C)C2=O)cc1 | -1 | 2 | 13 | -93* | 7%
O=c1c2cc(NC(=S)NCCN3CCCCCC3)ccc2nc2n1CCCCC2 | 5 | 0 | -3 | -11 | -4%
COc1ccccc1C(=O)C1CCCN(C(=O)c2snnc2C)C1 (configuration not stated) | 12 | -2 | -4 | 5 | -3%
CN(/N=C/c1ccc(-c2ccc([N+](=O)[O-])cc2)o1)c1ccccc1 | -38 | 14 | 12 | -72* | 18%
COc1ccc(C(CCNCc2ccc(N(C)C)cc2)c2ccccc2)cc1 (configuration not stated) | -30 | 6 | 6 | -85* | -3%
CCN1/C(=C/C=C/c2oc3ccc(-c4ccccc4)cc3[n+]2CC)Oc2ccc(-c3ccccc3)cc21 | -96* | 105* | ? | -160* | 339%
CC(Sc1ccccc1)C(=O)NCC(c1ccco1)N1CCCCC1 (configuration not stated) | 17 | 2 | 6 | 7 | ·
COc1ccc(-c2cc(C(F)(F)F)nc(SCC(=O)NCc3ccco3)n2)cc1OC | -9 | 0 | -8 | 9 | -2%
Cc1ccc(NC(=O)C2CCCN(C(=O)Nc3ccc(F)cc3)C2)cc1 (configuration not stated) | -1 | ? | -3 | -2 | -3%
CN(C)C1=NCCN1CCC1CCCC1 | 9 | 1 | -1 | -109* | 5%
Cc1nn(C)c(C)c1CNC(=O)c1cc2n(n1)C(C(F)(F)F)CC(c1cccs1)N2 (configuration not stated) | 2 | 2 | -2 | -2 | 4%
O=C(NCCN1CCN(c2cccc(Cl)c2)CC1)Nc1ccccc1 | 31 | ? | -13 | 2 | -5%
COC(=O)CSc1nnc(CNS(=O)(=O)c2ccc(C)cc2)n1C | -253* | -2 | 2 | 4 | 2%
NS(=O)(=O)Nc1c(Br)cc(Br)c2cccnc12 | · | 2 | -6 | · | ·
CC(C)C(c1nnnn1Cc1ccc(F)cc1)N1CCN(Cc2ccc3c(c2)OCO3)CC1 (configuration not stated) | 1 | 16 | -4 | -71* | -3%
O=C(c1ccco1)N1CCN(S(=O)(=O)c2ccc(S(=O)(=O)NC3CC3)cc2)CC1 | 11 | 0 | 9 | -83* | -1%
COc1ccc2cc(C3CC(c4ccco4)=NN3S(=O)(=O)c3ccccc3)c(Cl)nc2c1 (configuration not stated) | -8 | 4 | 15 | -83* | 16%
CCn1cc(C(=O)NC2CCc3ccccc32)c(=O)c2ccc(C)nc21 (configuration not stated) | · | 5 | ? | · | -1%
Cc1ccc(CS(=O)Cc2ccc(C(=O)NCCCc3ccccc3)o2)cc1 (configuration not stated) | -1 | · | · | -3 | ·
Cc1cccc(Cc2nnc(CCC(=O)N(C)Cc3ccncc3C)o2)c1 | 5 | -2 | -5 | -2 | 0%
O=C(/C=C/c1ccc(N2CCC(c3ccccc3)=N2)cc1)c1ccccc1 | -74* | 23 | 13 | · | -3%
C=CCn1c(SCc2c(C)noc2C)nc2sc3c(c2c1=O)CCCC3 | -7 | ? | -13 | -1 | -8%
CC(C)N(Cc1nnc(-c2ccc(Cl)cc2)o1)C(=O)c1cc2ccccc2o1 | -1 | 19 | -9 | -91* | ·
SMILES | hERG WT inh | TRPV1 agonist | TRPV1 potentiator | KCNH2 3.1 inh | MBNL1-CUG inh
O=C(CN1CCN(Cc2ccc(Cl)cc2)CC1)N/N=C/C=C/c1ccccc1[N+](=O)[O-] | -36 | 4 | -3 | -91* | ?
O=C(Nc1cc(C2CC2)nn1-c1ccccc1)c1ccc(F)cc1 | -9 | · | · | 1 | ·
COc1ccc(OC)c(NC(=O)C2CCCN(S(C)(=O)=O)C2)c1 (configuration not stated) | -1 | 4 | -9 | 3 | 30%
CCCCN(C)C(=O)c1nc2ccccn2c1CN1CCN(C/C=C/c2ccccc2)CC1 | -32 | 0 | 10 | -102* | 0%
CCOC(=O)C1(Cc2ccccc2C(F)(F)F)CCN(C(C)CCn2cccn2)CC1 (configuration not stated) | -15 | 11 | 2 | -85* | -2%
Cn1nnnc1SC(C(=O)Nc1ccc(F)cc1)c1ccccc1 (configuration not stated) | -1 | 0 | 4 | 15 | -1%
COc1ccc(CCN(C)Cc2ccc(OC)c(OCc3ccccc3)c2)cc1OC | 16 | 3 | 2 | ? | -1%
COc1cccc(CC2(CO)CCCN(Cc3ccc(OC)c(C)c3OC)C2)c1 (configuration not stated) | -79* | 5 | -9 | -113* | -3%
O=C(CC1CCCC1)N1CCCC(Nc2ccc(F)cc2)C1 (configuration not stated) | -10 | 3 | -5 | -96* | -1%
COc1ccccc1OCCn1cc(C=O)c2ccccc21 | -7 | 10 | -13 | -90* | -6%
c1ccc(N2CCN(c3ccccc3)C2c2cccs2)cc1 | -132* | 0 | ? | 3 | -3%
O=C(COC(=O)C1CCN(c2ccc(C(F)(F)F)cn2)CC1)c1ccc(F)cc1 | -44 | 0 | ? | -78* | ·
Cc1cc(N2CCN(CC(O)C(F)(F)F)CC2)c2ccccc2n1 (configuration not stated) | 19 | 1 | -5 | -1 | 3%
O=C(Nc1ccnn1C1CCN(Cc2ccccc2)CC1)C1CCCC1 | 35 | 10 | -9 | 16 | -11%
COc1ccc(C2C3=C(CC(C)(C)CC3=O)Nc3c2c(=O)n(C)c(=O)n3C)cc1OC (configuration not stated) | -16 | -1 | 2 | 10 | ·
CCN(Cc1ccccc1)C(=O)C1CCN(Cc2ccc(SC)cc2)CC1 | -114* | 3 | 4 | -94* | -13%
O=C(NCC1CCCO1)c1cncc(Br)c1 (configuration not stated) | -16 | -6 | 15 | -145* | 0%
CN1c2ccccc2C(O)=C(C(=S)Nc2ccc(F)c(Cl)c2)S1(=O)=O | -255* | -1 | 21 | -9 | 4%
COc1cccc(CC2(CO)CCCN(C/C=C/c3ccccc3OC)C2)c1 (configuration not stated) | -71* | -10 | 5 | -86* | -1%
Cc1cccc(NC(=O)CN(C2=NC3CS(=O)(=O)CC3S2)c2ccccc2F)c1 (configuration not stated) | 1 | 2 | -18 | 5 | -11%
